SARS 3CLpro inh = SARS-CoV 3CLpro protease inhibition; P0C6X7; recombinant SARS-CoV 3CLpro, quenched FRET peptide cleavage; inhibition, % at 6 µM; 290,000 tested, 0.14% active; in the data active = inhibition above about 12%
Anthrax LF inh2 = blocks Bacillus anthracis lethal factor protease. P15917. multiplex microsphere protease cleavage assay, LF. inhibition, % at 10 µM. 360,000 tested, 0.12% active. AID 588501; also: plate controls were buffer without enzyme for full effect and enzyme alone for no effect
Target sequence (P15917 whole entry, looked up): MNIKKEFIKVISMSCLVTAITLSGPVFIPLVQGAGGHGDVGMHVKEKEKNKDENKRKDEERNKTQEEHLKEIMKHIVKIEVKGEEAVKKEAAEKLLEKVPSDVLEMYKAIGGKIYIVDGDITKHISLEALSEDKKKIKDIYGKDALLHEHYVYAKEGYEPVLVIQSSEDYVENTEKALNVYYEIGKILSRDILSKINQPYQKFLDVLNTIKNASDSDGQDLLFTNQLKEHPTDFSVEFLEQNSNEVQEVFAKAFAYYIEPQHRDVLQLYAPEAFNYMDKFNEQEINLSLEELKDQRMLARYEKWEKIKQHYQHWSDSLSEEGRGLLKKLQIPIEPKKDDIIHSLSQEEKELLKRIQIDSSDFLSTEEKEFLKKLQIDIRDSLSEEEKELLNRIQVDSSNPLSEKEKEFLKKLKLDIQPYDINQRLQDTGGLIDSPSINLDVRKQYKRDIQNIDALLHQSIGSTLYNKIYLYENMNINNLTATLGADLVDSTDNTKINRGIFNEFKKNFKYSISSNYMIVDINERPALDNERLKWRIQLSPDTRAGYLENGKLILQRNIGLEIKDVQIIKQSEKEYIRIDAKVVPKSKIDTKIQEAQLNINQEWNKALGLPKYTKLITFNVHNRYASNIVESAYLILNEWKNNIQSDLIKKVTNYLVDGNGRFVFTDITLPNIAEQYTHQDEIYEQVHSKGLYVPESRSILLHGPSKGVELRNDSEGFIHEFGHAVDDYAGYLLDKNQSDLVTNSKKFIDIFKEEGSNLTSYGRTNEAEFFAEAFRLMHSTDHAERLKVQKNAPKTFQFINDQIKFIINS
BoNT A protease = BoNT A light chain protease inhibition; multiplex microsphere protease substrate cleavage, flow cytometry; inhibition, % at 10 µM; 360,000 tested, 0.17% active; AID 588499; also: plate controls were buffer without enzyme for full effect and enzyme alone for no effect
BoNT-F LC inh = blocks Botulinum neurotoxin F light chain protease; AID 588497; 360,000 tested, 0.22% active; inhibition, % at 10 µM; Multiplex microsphere protease cleavage assay, flow cytometry; in the data active = inhibition above about 35%, passing the limit was not always enough; inconclusive = no clear call, values can overlap the other calls; also: plate controls were buffer without enzyme for full effect and enzyme alone for no effect
Bead autofluor = compound fluorescence in toxin protease inhibitor counterscreen. compound autofluorescence counterscreen, microsphere flow cytometry; stronger effect = higher value. fluorescence intensity (test concentration not listed). 360,000 tested, 3.1% active. AID 624483; in the data active = fluorescence intensity above about 16000; inconclusive = no clear call, values can overlap the other calls
* = called active by the depositor; ? = inconclusive; . = no result shown. Shown are actives, neighbours in structure and some others; about 3.5% of the full set was active somewhere. Rule as the data show it, unless noted: active = inhibition above about 30%; inconclusive = no clear call, values can overlap the other calls; inactive = below that.

SMILES | SARS 3CLpro inh | Anthrax LF inh2 | BoNT A protease | BoNT-F LC inh | Bead autofluor
COc1ccc(/C=C/C(=O)NCc2cnn(C)c2C)cc1COc1ccc(Br)cc1 | 5.2 | -2.1 | -2.4 | -4.3 | 23817*
CC(N=Cc1cccc(O)c1O)c1ccccc1 (centres undefined) | 1.1 | 1.7 | 0.5 | -1.4 | 22938*
O=C1c2ccccc2C(=O)N1CCSc1nc2ccccc2c(=O)n1CCCN1CCOCC1 | -0.3 | -4.5 | -0.2 | -2.3 | 5668
O=C(NCC1CCCO1)C(c1ccncc1)N(Cc1cccs1)C(=O)Cn1nnc(-c2ccc(F)cc2)n1 (centres undefined) | 2.7 | -5.3 | -2.8 | -13.8 | 4165
Brc1cc2c(cc1C1Nc3ccccc3C3C=CCC31)OCO2 (centres undefined) | -0.6 | -0.6 | 0.4 | 0.0 | 2442
C=CCNC(=O)Cn1c(=O)c2c(ncn2CCC(C)C)n(Cc2ccccc2)c1=O | 0.2 | 0.2 | -0.5 | -0.9 | 6042
CCOC(=O)CCCc1c[nH]c2ccccc12 | 0.0 | -0.7 | 5.1 | 4.0 | 21767*
CC(C)(C)NC(=O)CN(C(=O)CS(=O)CC(=O)Nc1ccc(F)cc1)c1ccccc1F (centres undefined) | 1.3 | -4.3 | 1.3 | -1.0 | 4501
CC1CCN(S(=O)(=O)c2ccc(S(=O)(=O)NCC3COCCO3)cc2)CC1 (centres undefined) | 2.3 | 1.1 | -2.2 | -0.7 | 23033*
Cc1cc(N2CCCCC2)nc2ccc(NC(=O)c3ccc(Br)o3)cc12 | 0.4 | -2.4 | 0.6 | -0.6 | 4622
O=S1(=O)CC(NCc2ccccc2)C(Nc2ccccc2)C1 (centres undefined) | -2.9 | -7.3 | ? | -18.8 | 9396
O=C1c2ccccc2C(=O)N1CCc1c(-c2ccccc2)[nH]c2ccccc12 | . | 1.6 | -0.2 | 4.3 | 3824
COc1ccccc1C1Nc2ccccc2NC2=C1C(=O)CC(C)(C)C2 (centres undefined) | -1.1 | 2.9 | -1.3 | 36.6* | 3659
CS(=O)(=O)Nc1ccc(C(=O)Nc2ccc3c(c2)OCCO3)cc1 | 4.8 | 0.7 | 1.0 | 2.2 | 20301*
C=CCn1c(CCNC(=O)c2cccs2)nnc1SCC(=O)Nc1cccc(F)c1 | 2.0 | 1.3 | 10.2 | 14.0 | 17039*
CCCc1nn(C)c2c1C(c1cccnc1)C(C#N)=C(N)O2 (centres undefined) | 6.2 | -2.0 | -2.7 | -5.8 | 23902*
O=C(O)CNS(=O)(=O)c1cccc2nsnc12 | 2.6 | 3.5 | 1.7 | -0.3 | 22948*
COc1cccc(OC)c1C(=O)N1CCN(S(=O)(=O)c2ccccc2)CC1 | 3.3 | -3.9 | -0.2 | -0.1 | 5023
CCOC(=O)Cc1csc(N(C)C)n1 | -1.1 | -0.3 | -0.5 | 1.6 | 4234
O=C(NCCCO)NC12CC3CC(CC(C3)C1)C2 | -5.0 | -0.6 | 2.7 | 5.2 | 19797*
CN1CCN(/C=N/c2c(C#N)cnn2Cc2ccccc2)CC1 | -0.5 | -5.2 | ? | -2.6 | 20606*
COc1ccc(C(=O)N2CCN(c3cccc(C)c3C)CC2)cc1S(=O)(=O)NC1CC1 | . | -0.9 | 3.5 | 10.1 | 4931
CCOC(=O)c1c(C)c(C(=O)NCc2cccnc2)c(C)n1CC | -4.2 | 2.0 | ? | 1.3 | 20195*
Cc1cccc[n+]1CC(=O)Nc1ccccc1 | -4.4 | 15.1 | 0.9 | 36.7* | 4187
Cc1ccc(CNC(=O)c2sc3nc4c(c(C(F)(F)F)c3c2N)CCC4)cc1 | -4.2 | 1.2 | ? | -0.8 | 24632*
SMILES | SARS 3CLpro inh | Anthrax LF inh2 | BoNT A protease | BoNT-F LC inh | Bead autofluor
O=C(O)c1cccc(NS(=O)(=O)c2cccc3nsnc23)c1 | -1.6 | -11.3 | 7.3 | 10.0 | 19434*
O=C(CCSc1nnc2ccc3ccccc3n12)Nc1ccc(F)cc1 | 3.3 | 0.7 | 1.3 | 8.9 | 3449
Cc1nnc(-c2cccc(Br)c2)c2cn(-c3ccccc3)nc12 | 3.6 | 7.9 | 14.7 | 27.2 | 32979*
COC(=O)c1[nH]c2cccc(OC)c2c1NC(=O)CN(C)CC1OCCO1 | 5.7 | -11.6 | -1.3 | -2.0 | 16319*
Cc1cc(/C=N/NC(=O)c2cccs2)c(C)n1-c1cnccn1 | -2.0 | -0.2 | 3.7 | 47.3* | 2743
O=C(C1=C(O)C(=O)N(CCN2CCOCC2)C1c1cccnc1)c1cc2ccccc2o1 (centres undefined) | 3.3 | -2.9 | -1.0 | -4.0 | 19706*
CN1CCN(c2ccc(-c3cccc(NC(=O)COc4ccccc4)c3)nn2)CC1 | . | -1.0 | -2.4 | 0.3 | 6584
CCc1nc2ccc(C)cc2c(C(=O)NC2CCCCC2C)c1C (centres undefined) | 2.1 | -8.3 | ? | 3.5 | 18786*
CCOc1ccc(NC(=O)C(C)SC(N)=O)cc1 (centres undefined) | 1.6 | 0.5 | -0.5 | -8.4 | 10191
CCn1c(SCc2nc3ccccc3[nH]2)nnc1-c1cccs1 | -6.4 | -1.5 | ? | 10.1 | 21099*
CCc1n[nH]c2c1/C(=N/O)CCC2 | -7.3 | -5.4 | -0.1 | -7.5 | 2930
COc1ccc(OC)c(/C=N/NC(=O)CCc2c(C)n[nH]c2C)c1 | 6.2 | 11.8 | 6.1 | 40.5* | 3807
O=C(NC1CCCCC1)C(c1ccc(F)cc1)N(CCc1ccccc1)C(=O)CN1C(=O)c2ccccc2S1(=O)=O (centres undefined) | 2.1 | -0.2 | 0.3 | 1.1 | 2351
COc1cccc(N2CCN(c3c4c(nc5ncnn35)CCC4)CC2)c1 | -3.3 | -0.3 | 3.5 | 2.7 | 22408*
CN(C)Cc1ccccc1OC(=O)N(C)C | 3.9 | -2.4 | 1.5 | 31.7 | 4639
COc1ccc(C)cc1NC(=O)C(Sc1nnnn1C)c1ccccc1 (centres undefined) | 1.3 | 2.2 | -0.9 | -2.6 | 4496
CCCCNC(=O)C(CC)Sc1nc2sc(C(=O)OC)c(C)c2c(=O)n1N (centres undefined) | -2.8 | 7.0 | -0.6 | -1.8 | 10263
COc1ccc(C(=O)NC2CCCCCC2)cc1S(=O)(=O)N1CCOCC1 | -2.9 | 5.7 | 0.5 | 1.1 | 6019
O=C(CN1C(=O)NC2(CCc3ccccc32)C1=O)Nc1cccc(F)c1 (centres undefined) | . | -2.2 | 3.2 | 16.2 | 3959
Cn1c(=O)oc2cc(S(=O)(=O)NCCC(=O)N3CC=C(c4ccccc4)CC3)ccc21 | -1.0 | -1.6 | 0.4 | -3.1 | 23639*
Cn1cnnc1SCC(=O)Nc1cccc(S(=O)(=O)N2CCCCCC2)c1 | -0.9 | 1.8 | -0.6 | -5.2 | 7587
CCc1nc(Nc2ccccc2)c2oc3ccccc3c2n1 | 1.2 | -1.6 | ? | 3.0 | 19756*
COc1ccc(NC(=S)N(Cc2ccc(C(=O)O)cc2)Cc2ccc(OC)c(OC)c2)cc1 | 0.0 | -0.7 | -0.8 | -3.6 | 4283
CC(=O)N1CCC2(CC1)CC(=O)c1cc(OCC(=O)N3CCCC3)ccc1O2 | -3.0 | 1.4 | -0.3 | 1.2 | 3581
Cn1c(SCC(=O)N2CCN(c3cccc(Cl)c3)CC2)nnc1-c1ccncc1 | -3.2 | 0.4 | -0.6 | -1.5 | 22921*
O=C(CCC1COc2ccccc2O1)Nc1cccnc1 (centres undefined) | -0.6 | -2.7 | -2.0 | -0.2 | 23308*
CNC(=O)CCCc1nc(-c2ccccc2Cl)no1 | 2.6 | -4.8 | -5.5 | -10.4 | 17469*
CCOC(=O)C(=CNc1cccc(N)n1)C(=O)OCC | -5.4 | -10.3 | -0.7 | -1.5 | 20625*
CN1CCCCCC1=Nc1ccc([N+](=O)[O-])cc1 | . | 0.9 | -0.5 | 39.3* | 2847
